Experimental findings from PubChem BioAssay (Tox21) are described below.

“And” between values parts separate entries of the source, which are not always exact repeats. Equal values may be shown once. Records with an inconclusive call do not appear. Where a structure was tested more than once in an assay, its records may differ in their call. The source made the active and inactive calls. Unless noted, calls come from the whole dose curve; as a rule, active = well fitted curve in the direction sought with a large enough effect in the repeat runs; inconclusive = weak or mixed curves; inactive = no such curve, though single readings can be large; an effect the other way counts as inactive or inconclusive.

The nature of experiment [1]: qHTS assay to identify aromatase inhibitors - cell viability counter screen (AID 743084).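 Note: cells stimulated with testosterone during compound exposure; nearly all actives have a fitted effect of over 55% in size.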
The target in experiment [2] is Aryl hydrocarbon receptor (Homo sapiens) (UniProt P35869). Nature of the experiment: qHTS assay to identify small molecule that activate the aryl hydrocarbon receptor (AhR) signaling pathway (AID 743085).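 For activation: HG2L7.5c1 human HepG2 liver cells with stably integrated DRE-driven firefly reporter; series mostly up to about 70 µM.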 Note: nearly all actives have a fitted effect of over 15% in size. Note: potency is the fitted concentration of half-maximal effect. In short, it runs like this:
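24 h compound exposure, 37C, HepG2-derived HG2L7.5c1 cells with DRE-responsive luciferase. Readouts: fluorescence viability, then luminescence at room temperature after 30 min.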
A general note: Quantitative high-throughput screening tests each substance at several concentrations.

A short description of experiment [3]: qHTS assay to identify small molecule that activate the aryl hydrocarbon receptor (AhR) signaling pathway - cell viability counter screen (AID 743086).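 Note: HepG2 liver cells carrying the AhR DRE luciferase reporter; series mostly up to about 70 µM; nearly all actives have a fitted effect of over 45% in size.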 In outline: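 HepG2-AhR-luc (HG2L7.5c1) cells, 4000/well, were preincubated 5 h at 37C, exposed to compound in qHTS format for 24 hr at 37C, then given CellTiter-Fluor for 30 min; viability was read as fluorescence in the reporter wells.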

Experiment [4] concerns the target Peroxisome proliferator-activated receptor gamma (Homo sapiens) (UniProt P37231). Description: qHTS assay to identify small molecule agonists of the peroxisome proliferator-activated receptor gamma (PPARg) signaling pathway (AID 743094; active = well fitted activation curve with a large enough effect in the signal ratio in the repeat runs, not every such curve was filed as active; the % refers to the signal ratio). In short, it runs like this:
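Agonism was assessed in a beta-lactamase reporter system, HEK293H cells with a stably integrated UAS-bla construct under PPARg control; the 17 h treatment at 37C preceded a 1 h room-temperature FRET substrate read.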

Experiment [5] shares this target. Description: qHTS assay to identify small molecule antagonists of the peroxisome proliferator-activated receptor gamma (PPARg) signaling pathway (AID 743191; calls by dose curve; note: series mostly up to about 63 µM; nearly all actives have a fitted effect of over 30% in size). In short, it runs like this:
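GeneBLAzer PPARg UAS-bla HEK293H cells carrying a UAS-driven beta-lactamase reporter were plated at 3000 cells/well, preincubated 5 h at 37C, then given compound for 17 h at 37C; LiveBLAzer B/G FRET substrate was read after 1 h at room temperature.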

Experiment [6] can be described thus: qHTS assay for small molecule agonists of the antioxidant response element (ARE) signaling pathway (AID 743202; active = well fitted activation curve with a large enough effect in the signal ratio in the repeat runs, not every such curve was filed as active; the % refers to the signal ratio). In outline: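 Following a 16 h, 37 C exposure of reporter HepG2 cells (ARE-driven beta-lactamase, 2,000 cells/well) to compounds, FRET substrate was applied for 2 h at room temperature and fluorescence intensity recorded.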
The nature of experiment [7]: qHTS assay for small molecule agonists of the antioxidant response element (ARE) signaling pathway - cell viability counter screen (AID 743203; calls by dose curve; note: nearly all actives have a fitted effect of over 55% in size). In short, it runs like this: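 ATP content via CellTiter-Glo luminescence served as the viability measure. Cells: ARE-bla HepG2, 2,000 per well. Exposure: 16 hrs, 37C/5% CO2.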
Experiment [8] in a line: qHTS assay for small molecule activators of the heat shock response signaling pathway - cell viability counter screen (AID 743209). Note: nearly all actives have a fitted effect of over 50% in size. In short, it runs like this: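 Compounds dissolved in DMSO were added to overnight-plated HSE-bla HeLa cells and left 5 h at 37 C. Cell viability was quantified by luminescence using CellTiter-Glo.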
A short description of experiment [9]: qHTS assay for small molecule activators of the heat shock response signaling pathway (AID 743210; active = well fitted activation curve with a large enough effect in the signal ratio in the repeat runs, with a control signal flat, not every such curve was filed as active; the % refers to the signal ratio; note: series mostly up to about 63 µM). In short, it runs like this:
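Heat shock element–beta-lactamase HeLa reporter cells; qHTS with compounds for 5 h at 37 C; detection by FRET substrate fluorescence after 2.5 h at RT.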

Experiment [10] in a line: qHTS assay to identify small molecule antagonists of the peroxisome proliferator-activated receptor gamma (PPARg) signaling pathway - cell viability counter screen (AID 743194). Note: nearly all actives have a fitted effect of over 55% in size. In outline: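 PPARg-UAS-bla HEK293H cells were plated, rested 5 h at 37 C, then treated with compounds plus rosiglitazone (50 nM final) for 17 h at 37 C; viability was then read by CellTiter-Glo luminescence after 30 min at room temperature.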

Aryl hydrocarbon receptor (Homo sapiens), sequence (P35869 whole entry, looked up): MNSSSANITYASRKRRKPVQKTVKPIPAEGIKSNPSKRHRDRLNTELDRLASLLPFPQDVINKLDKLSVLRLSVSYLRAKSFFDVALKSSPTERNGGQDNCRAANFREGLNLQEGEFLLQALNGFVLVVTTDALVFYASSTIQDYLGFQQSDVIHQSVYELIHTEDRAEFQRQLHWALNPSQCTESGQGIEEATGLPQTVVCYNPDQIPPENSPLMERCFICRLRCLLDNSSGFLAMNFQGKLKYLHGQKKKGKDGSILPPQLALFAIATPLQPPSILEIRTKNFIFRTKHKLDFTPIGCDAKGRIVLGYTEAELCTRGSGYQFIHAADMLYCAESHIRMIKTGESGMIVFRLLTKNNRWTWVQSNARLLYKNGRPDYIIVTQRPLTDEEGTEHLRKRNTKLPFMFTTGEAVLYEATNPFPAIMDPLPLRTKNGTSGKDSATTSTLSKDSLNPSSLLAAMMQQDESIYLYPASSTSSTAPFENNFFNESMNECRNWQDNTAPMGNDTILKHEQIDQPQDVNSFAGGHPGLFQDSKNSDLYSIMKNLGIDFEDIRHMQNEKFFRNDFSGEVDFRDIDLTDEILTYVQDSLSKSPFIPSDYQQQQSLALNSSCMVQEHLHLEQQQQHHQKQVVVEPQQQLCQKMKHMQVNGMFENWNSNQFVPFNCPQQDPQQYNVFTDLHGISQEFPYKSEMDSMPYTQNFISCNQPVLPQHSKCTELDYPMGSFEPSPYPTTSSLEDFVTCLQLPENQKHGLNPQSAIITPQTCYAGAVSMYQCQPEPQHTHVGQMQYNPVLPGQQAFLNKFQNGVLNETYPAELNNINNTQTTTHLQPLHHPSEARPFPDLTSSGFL
Peroxisome proliferator-activated receptor gamma (Homo sapiens), sequence (P37231 whole entry, looked up): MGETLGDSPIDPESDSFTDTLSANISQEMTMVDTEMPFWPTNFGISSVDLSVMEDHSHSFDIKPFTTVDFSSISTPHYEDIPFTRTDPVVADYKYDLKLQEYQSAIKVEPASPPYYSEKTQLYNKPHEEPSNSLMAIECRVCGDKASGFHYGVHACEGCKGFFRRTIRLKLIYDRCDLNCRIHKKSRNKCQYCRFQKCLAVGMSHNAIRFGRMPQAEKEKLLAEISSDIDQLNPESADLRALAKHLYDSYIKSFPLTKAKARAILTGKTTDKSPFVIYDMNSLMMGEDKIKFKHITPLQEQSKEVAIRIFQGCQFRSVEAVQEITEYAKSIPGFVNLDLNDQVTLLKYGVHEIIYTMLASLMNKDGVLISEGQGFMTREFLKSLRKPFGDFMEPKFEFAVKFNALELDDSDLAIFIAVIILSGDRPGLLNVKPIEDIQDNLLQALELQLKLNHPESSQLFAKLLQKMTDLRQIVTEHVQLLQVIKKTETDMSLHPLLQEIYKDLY

Regarding `CCCCCCCCCCCC#N`, the call in [1], in experiment [3], in experiment [4], in experiment [7], in [8] and in experiment [9] was inactive. Moreover, the Potency result in experiment [2], in experiment [5] and in experiment [6] was “inactive” in each case.

As to `CCCC1COC(Cn2cncn2)(c2ccc(Cl)cc2Cl)O1` (centres undefined), the molecule was called inactive in experiment [1], in [3], in experiment [4], in experiment [10], in experiment [7] and in [8]. Besides, the outcome in experiment [9] was inactive. In addition, in [2], the Potency was 34.4 µM (active). Besides, in experiment [5], the Potency result is “inactive”.

For `CCOP(=S)(OCC)Oc1cnc2ccccc2n1`, the outcome in [1], in experiment [3], in experiment [4], in experiment [10], in [7] and in [8] was inactive. The call in experiment [9] was inactive. The Potency entry in experiment [2] was “inactive and 10.9 µM (active)”. The Potency result in [5] and in experiment [6] was “inactive” in each case.

Turning to `c1ccc(OP(Oc2ccccc2)Oc2ccccc2)cc1`, the molecule was called inactive in experiment [1], in [3], in experiment [4], in experiment [10], in [7] and in experiment [8]. Also, the molecule was called inactive in experiment [9]. Besides, the Potency result in [2], in experiment [5] and in experiment [6] was “inactive” throughout.

Regarding `[O-][Cl+2]([O-])O`, the outcome in experiment [1], in experiment [3], in experiment [4], in experiment [10], in experiment [7] and in [8] was inactive. Besides, the molecule was called inactive in [9]. The Potency result in experiment [2] and in [5] was “inactive” in each case.

For the molecule `Nc1ccccc1C(=O)O`, the molecule was classed as inactive in experiment [1], in [3], in experiment [4], in experiment [10], in experiment [7] and in experiment [8]. Moreover, the call in experiment [9] was inactive. In addition, the Potency result in experiment [2], in [5] and in experiment [6] was “inactive” each time.

Take `C1CN2CCN1CC2`: the result in experiment [1], in experiment [3], in experiment [4], in experiment [10], in experiment [7] and in experiment [8] was inactive. In experiment [9], the molecule was classed as inactive. The Potency entry in experiment [2], in [5] and in experiment [6] was “inactive” throughout.

In the case of `CCCCN(CC)C(=O)SCCC`, the molecule was called inactive in experiment [1], in experiment [3], in experiment [4], in experiment [7], in experiment [8] and in experiment [9]. For the same molecule, the Potency entry in [2], in experiment [5] and in experiment [6] was “inactive” throughout.

With `CC(Br)C(=O)O` (centres undefined), the molecule was classed as inactive in experiment [1], in experiment [3], in [4], in [10], in experiment [7] and in experiment [8]. The molecule was called inactive in experiment [9]. Also, the Potency entry in experiment [2], in [5] and in experiment [6] was “inactive” each time.

Regarding `BrCCBr`, the call in experiment [1], in experiment [3], in experiment [4], in experiment [10], in experiment [7] and in [8] was inactive. In addition, the Potency result in [2] and in experiment [5] was “inactive” each time.

Regarding `CC(C)(C)OOC(=O)c1ccccc1`, the call in [1], in experiment [3], in experiment [4], in experiment [10], in experiment [7] and in [8] was inactive. For the same molecule, the molecule was classed as inactive in experiment [9]. For the same molecule, the Potency entry in experiment [2], in experiment [5] and in [6] was “inactive” in each case.

`O=c1ccc(=O)[nH][nH]1`: the outcome in [1], in experiment [3], in experiment [4], in experiment [10], in experiment [7] and in experiment [8] was inactive. Also, the outcome in [9] was inactive. Also, the Potency entry in experiment [2], in [5] and in [6] was “inactive” in each case.

In the case of `Cc1ccccc1O`, the molecule was classed as inactive in [1], in [3], in experiment [4], in experiment [10], in [7] and in experiment [8]. In addition, the outcome in experiment [9] was inactive. Also, the Potency entry in experiment [2], in experiment [5] and in experiment [6] was “inactive” in each case.

Turning to `Nc1ccc(Cc2ccc(N)cc2)cc1`, the molecule was called inactive in experiment [1], in [3], in [4], in [10], in experiment [7] and in experiment [8]. The outcome in experiment [9] was inactive. The Potency in experiment [2] was 30.1 µM (active). The Potency entry in experiment [5] and in [6] was “inactive” throughout.

With `O=Cc1cccc(Oc2ccccc2)c1`, the molecule was classed as inactive in experiment [1], in experiment [3], in [4], in experiment [10], in experiment [7] and in experiment [8]. Also, the outcome in [9] was inactive. The Potency entry in experiment [2], in [5] and in experiment [6] was “inactive” throughout.

With `CCN(CC)CCO`, the molecule was called inactive in [1], in experiment [3], in experiment [4], in experiment [10], in experiment [7] and in experiment [8]. Moreover, the result in [9] was inactive. Besides, the Potency entry in experiment [2], in [5] and in experiment [6] was “inactive” each time.
